In PubChem BioAssay (NCI):
Compounds without any hit were thinned out: in the full panel of roughly 83,000, 20% have a hit.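 The test compound was applied at a single concentration to cells in 96-well plates for 48 hours, and percent growth was recorded.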 The source made the active and inactive calls. Rule for the calls: active = growth percent below 10; inactive = the rest.

How the values were obtained:
Experiment in all cases: NCI-60 one-dose screen, 48 h (100 = growth as untreated, 0 = no growth, -100 = all killed)
Details in all cases: 10 µM unless noted
DU-145 prostate = tested on: DU-145 prostate
K-562 leukemia = tested on: K-562 leukemia
MALME-3M melanoma = tested on: MALME-3M melanoma
MDA-MB-231 breast = tested on: MDA-MB-231 breast
RXF 393 renal = tested on: RXF 393 renal
SF-268 CNS = tested on: SF-268 CNS
SF-295 CNS = tested on: SF-295 CNS
SF-539 CNS = tested on: SF-539 CNS
UACC-257 melanoma = tested on: UACC-257 melanoma
M14 melanoma = tested on: M14 melanoma

Measured: growth

COc1ccc2c(c1)Oc1nc(N)c(C#N)c(N)c1C2Sc1ccc(SC)cc1 (stereo not given)
active: K-562 leukemia 2.45% | MALME-3M melanoma -22.5% | RXF 393 renal -54.8%
inactive: DU-145 prostate 46.2% | MDA-MB-231 breast 10.5% | SF-268 CNS 61.4% | SF-295 CNS 80.8% | SF-539 CNS 14.7% | UACC-257 melanoma 67.3% | M14 melanoma 27.6%

C=C1C(=O)O[C@H]2[C@H]1CC/C(COC(=O)c1cn(C)c3ccccc13)=C\CC[C@@]1(C)O[C@@H]21
inactive: SF-295 CNS 63.8%
active: DU-145 prostate -72.4% | K-562 leukemia 0.396% | MALME-3M melanoma -60.3% | MDA-MB-231 breast -49% | RXF 393 renal -87.8% | SF-268 CNS -8.89% | SF-539 CNS -58% | UACC-257 melanoma -56% | M14 melanoma -36.8%

COc1cc2cc(c1Cl)N(C)C(=O)C[C@H](OC(=O)[C@H](C)N(C)C(=O)CCS)C[C@]1(C)O[C@H]1[C@H](C)[C@@H]1C[C@@](O)(NC(=O)O1)[C@H](OC)/C=C/C=C(\C)C2
active: DU-145 prostate 2.17% | SF-295 CNS 3.96% | SF-539 CNS -17.1% | M14 melanoma 1.73%
inactive: K-562 leukemia 11.7% | MALME-3M melanoma 64.3% | MDA-MB-231 breast 17.8% | RXF 393 renal 43.6% | SF-268 CNS 37.1% | UACC-257 melanoma 69.3%

COc1cc(/C=C/C(=O)c2ccc(NC(=O)CSc3nnc(-c4cc(OC)c(OC)c(OC)c4)n3-c3ccccc3)cc2)cc(OC)c1OC
active: K-562 leukemia 6.66% | RXF 393 renal -55.4% | M14 melanoma -9.25%
inactive: DU-145 prostate 26.5% | MALME-3M melanoma 67.7% | MDA-MB-231 breast 42.7% | SF-268 CNS 34.3% | SF-295 CNS 17.7% | SF-539 CNS 18.6% | UACC-257 melanoma 45.8%

C/C(=C\c1cnc(C)s1)[C@@H]1C[C@@H]2O[C@@H]2CCC[C@H](C)[C@H](O)[C@@H](C)C(=O)C(C)(C)[C@@H](O)CC(=O)O1
inactive: K-562 leukemia 11.8% | MALME-3M melanoma 54.6% | MDA-MB-231 breast 41.3% | RXF 393 renal 18.1% | SF-268 CNS 51.7% | UACC-257 melanoma 76.1% | M14 melanoma 22.1%
active: DU-145 prostate 2.1% | SF-295 CNS 7.05% | SF-539 CNS 7.63%

CN1CC=C(c2cc(NC(=O)Nc3ccc(Oc4ccnc(NC(=O)C5CC5)c4)c(F)c3)cc(C(F)(F)F)c2)CC1
active: DU-145 prostate 9.52% | K-562 leukemia -12.2% | MALME-3M melanoma -32.5% | MDA-MB-231 breast -11.8% | RXF 393 renal -27.4% | SF-268 CNS -1.76% | SF-295 CNS -9.64% | SF-539 CNS -47.9% | UACC-257 melanoma -0.573% | M14 melanoma -38.3%

C=CCn1c(SCC(=O)Nc2ccc(C(=O)/C=C/c3cc(OC)c(OC)c(OC)c3)cc2)nnc1-c1ccccc1
inactive: DU-145 prostate 76.7% | K-562 leukemia 48.9% | MALME-3M melanoma 91% | MDA-MB-231 breast 98.9% | RXF 393 renal 97.8% | SF-268 CNS 93.5% | SF-295 CNS 92.6% | SF-539 CNS 96.2% | UACC-257 melanoma 81.4% | M14 melanoma 86.9%

C1=CC2=CC=C3C=CC=C4C(c5nc6c7ccccc7c7ccccc7c6[nH]5)=CC(=C1)C2C34 (stereo not given)
inactive: DU-145 prostate 105% | K-562 leukemia 90.4% | MALME-3M melanoma 117% | MDA-MB-231 breast 76.8% | RXF 393 renal 99.8% | SF-268 CNS 85.4% | SF-295 CNS 113% | SF-539 CNS 101% | UACC-257 melanoma 105% | M14 melanoma 99.3%

CCCCOc1nc2ccc(C)cc2cc1/C=C/C(=O)/C=C/c1ccc2c(c1)OCO2
inactive: DU-145 prostate 82.8% | K-562 leukemia 69.1% | MALME-3M melanoma 106% | MDA-MB-231 breast 92.8% | RXF 393 renal 108% | SF-268 CNS 75.4% | SF-295 CNS 105% | SF-539 CNS 109% | UACC-257 melanoma 73.3% | M14 melanoma 52.4%

[2H]c1nc(Nc2ncc3cc(C(=O)N(C)C)n(C4CCCC4)c3n2)c([2H])c([2H])c1N1C([2H])([2H])C([2H])([2H])NC([2H])([2H])C1([2H])[2H]
inactive: DU-145 prostate 88.4% | K-562 leukemia 53.2% | MALME-3M melanoma 62.4% | MDA-MB-231 breast 51% | RXF 393 renal 62.9% | SF-268 CNS 75.3% | SF-295 CNS 72.1% | SF-539 CNS 71.5% | UACC-257 melanoma 60% | M14 melanoma 70.7%

COc1ccc2oc(=O)cc(-c3c(C#N)c(N)n4nc(N)c(C#N)c4c3C#N)c2c1
inactive: DU-145 prostate 106% | K-562 leukemia 86.4% | MALME-3M melanoma 77.4% | MDA-MB-231 breast 104% | RXF 393 renal 100% | SF-268 CNS 89.9% | SF-295 CNS 103% | SF-539 CNS 98.2% | UACC-257 melanoma 107% | M14 melanoma 111%

CNC(=O)c1cc(Oc2ccc3c(c2)sc2nc(-c4ccc(NC(C)=O)cc4)cn23)ccn1
active: RXF 393 renal 8.2%
inactive: DU-145 prostate 23.1% | K-562 leukemia 50.5% | MALME-3M melanoma 71.8% | MDA-MB-231 breast 59.5% | SF-268 CNS 64% | SF-295 CNS 26.2% | SF-539 CNS 62.8% | UACC-257 melanoma 70.9% | M14 melanoma 46.5%

Cc1ccc(C2CC(c3ccc(Nc4nc(NCCO)nc(NCCO)n4)cc3)=NN2c2ccc(Cl)cc2)cc1 (stereo not given)
active: RXF 393 renal -12.6%
inactive: DU-145 prostate 62.6% | K-562 leukemia 14.9% | MALME-3M melanoma 67.3% | MDA-MB-231 breast 66.9% | SF-268 CNS 56.8% | SF-295 CNS 30.3% | SF-539 CNS 39% | UACC-257 melanoma 75.1% | M14 melanoma 61.4%

Cc1ccccc1NC(=O)c1sc2nc(C)c(C(C)O)cc2c1N (stereo not given)
inactive: DU-145 prostate 81.8% | K-562 leukemia 14.4% | MALME-3M melanoma 60.2% | MDA-MB-231 breast 59.4% | RXF 393 renal 44.9% | SF-268 CNS 67.5% | SF-295 CNS 39.5% | SF-539 CNS 31.7% | UACC-257 melanoma 52.5% | M14 melanoma 24.7%

Cc1nc2sc(C(=O)Nc3cccc4ccccc34)c(N)c2cc1C(C)O (stereo not given)
inactive: DU-145 prostate 13.6% | MALME-3M melanoma 85.1% | MDA-MB-231 breast 33.1% | RXF 393 renal 21.7% | SF-268 CNS 51.4% | SF-295 CNS 10.8% | UACC-257 melanoma 64% | M14 melanoma 15.4%
active: K-562 leukemia 8.19% | SF-539 CNS 0.0649%

Cc1c(Cl)cccc1NC(=O)c1sc2nc3c(cc2c1N)COCC3
inactive: DU-145 prostate 33% | K-562 leukemia 13% | MALME-3M melanoma 59.4% | MDA-MB-231 breast 49% | RXF 393 renal 13.1% | SF-268 CNS 47.4% | SF-295 CNS 12.9% | SF-539 CNS 11.4% | UACC-257 melanoma 47.3% | M14 melanoma 10.8%

CC(=O)Nc1nc2c(c(N)c1C#N)C(c1cccc(Cl)c1)C1=C(CCCC1=O)N2c1sc2c(c1C#N)CCCC2 (stereo not given)
inactive: DU-145 prostate 72.5% | K-562 leukemia 29.8% | MALME-3M melanoma 83.3% | MDA-MB-231 breast 67.1% | RXF 393 renal 16.2% | SF-268 CNS 66.3% | SF-295 CNS 44% | SF-539 CNS 65% | UACC-257 melanoma 54.4% | M14 melanoma 52.2%

COC(=O)/C=C1\SC(=Nc2ccc(C(F)(F)F)cc2)N(CCc2c[nH]c3ccccc23)C1=O
active: DU-145 prostate -65.4% | K-562 leukemia -0.591% | MALME-3M melanoma -89.6% | MDA-MB-231 breast -63.7% | RXF 393 renal -70.2% | SF-268 CNS -3.91% | SF-295 CNS -81.4% | SF-539 CNS -91.2% | UACC-257 melanoma -50.3% | M14 melanoma -45.6%

COc1cc(NCC(=O)Nc2cc(Nc3ccc(C)cc3)ncn2)c(Cl)c(OC)c1Cl
inactive: DU-145 prostate 102% | K-562 leukemia 80.6% | MALME-3M melanoma 111% | MDA-MB-231 breast 64.2% | RXF 393 renal 118% | SF-268 CNS 88.6% | SF-295 CNS 82.8% | SF-539 CNS 95.5% | UACC-257 melanoma 89% | M14 melanoma 88.4%

O=c1[nH]c(-c2cccc(F)c2)cc2cc(F)ccc12
active: RXF 393 renal 9.93% | SF-295 CNS 8.3% | SF-539 CNS -1.4%
inactive: DU-145 prostate 30.1% | K-562 leukemia 14.1% | MALME-3M melanoma 73% | MDA-MB-231 breast 49.8% | SF-268 CNS 68.4% | UACC-257 melanoma 55.3% | M14 melanoma 20.3%

CC(C)NS(=O)(=O)c1cccc(-c2ccc3c4c(n(CCCN(C)C)c(=O)c3c2)-c2ccccc2C4=O)c1
inactive: DU-145 prostate 108% | MALME-3M melanoma 91.6% | MDA-MB-231 breast 83.8% | RXF 393 renal 96.1% | SF-268 CNS 103% | SF-295 CNS 104% | SF-539 CNS 90.7% | UACC-257 melanoma 107% | M14 melanoma 104%
active: K-562 leukemia -57.8%

COc1cccc(NC(=O)Nc2ccc(Nc3ncnc4[nH]c(C)c(C)c34)cc2)c1
inactive: DU-145 prostate 110% | K-562 leukemia 94.4% | MALME-3M melanoma 122% | MDA-MB-231 breast 108% | RXF 393 renal 111% | SF-268 CNS 94% | SF-295 CNS 95.5% | SF-539 CNS 69.3% | UACC-257 melanoma 98.3% | M14 melanoma 106%

COc1ccc(C(=S)c2cc(OC)c(OC)c(OC)c2)cc1OC(=O)CCl
active: DU-145 prostate 9.36% | SF-539 CNS 9.83%
inactive: K-562 leukemia 10.2% | MALME-3M melanoma 74.2% | MDA-MB-231 breast 32.9% | RXF 393 renal 44.7% | SF-268 CNS 39.3% | SF-295 CNS 14.7% | UACC-257 melanoma 56.7% | M14 melanoma 12.6%
